Many of the other results were omitted from the sample, so hits are more common in it than they were.
Pf Dd2 growth: Plasmodium falciparum Dd2 growth inhibition; 120,000 compounds, 4.3% hits; P. falciparum Dd2 growth, SYBR Green, 72 h; Potency, µM (doses to about 28.9 µM), without a hit: at the highest dose activity, negative = inhibition, actives largely listed as inhibitors; active means well fitted inhibition curve with a large enough effect;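 further: plate controls were DMSO vehicle for no effect and reference drug for full effect; nearly all actives have a fitted effect of over 65% in size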
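Infected erythrocytes (Dd2, 0.3% parasitemia, 2.5% hematocrit final) are added to compound in RPMI-1640/Albumax II medium, grown 72 h at 37C in low oxygen, then lysed with saponin/Triton-X containing SYBR Green and read by fluorescence.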
* marks the source's active call; other numbers are inactive results; i = inactive; [ ] = dose if it differs, or a comment. Potency means the concentration at half of the fitted maximal effect.

SMILES | Pf Dd2 growth
COc1cccc(CN2CCCC(O)(CN3CCSCC3)C2=O)c1 (centres undefined) | -14%
O=C(Nc1cc(Cl)cc(Cl)c1)N1CCCC1c1nncn1C1CCCC1 (centres undefined) | 11µM*
CC(C)NC(=O)C1c2ccccc2C(=O)N(Cc2ccco2)C12CCCCC2 (centres undefined) | -15%
O=C1[C@@H]2C[C@@H](O)CN2C2(CN(Cc3ccccc3)C2)C(=O)N1Cc1cccc(Cl)c1 | -35%[44.1 µM]
CC(C)NC(=O)N1CCOC[C@H]1c1ncc(-c2ccc(OC(F)(F)F)cc2)[nH]1 | -14%[44.1 µM]
CN(C)c1nc2c(c(=O)[nH]1)CCN(Cc1cccc(Cl)c1)CC2 | 22%[5.79 µM]
O=C(C[C@@H]1C[C@H]2O[C@H](CNCc3cnccc3Cl)[C@@H](O)[C@H]2O1)N1CCOCC1 | 13%[44.1 µM]
COc1ccc(-c2cc(C(=O)NCC(C)C)c3c(C4CCCN4)nn(C)c3n2)cc1 (centres undefined) | 4µM*
COc1ccc(C(=O)N[C@H]2C[C@@H](Cc3cc(-c4ccccc4)on3)C2(C)C)cc1 | 4.5µM*
O=C(c1ccccn1)N1CCC(N2CCNC2=O)CC1 | 12%[44.1 µM]
CCOC(=O)Cn1cnc2onc(-c3ccc(F)cc3)c2c1=O | 14%
Cc1ccc(Cn2c(SCc3ccc(C(=O)N4CCCCCC4)cc3)nc3ccncc32)cc1 | 11µM*
CN(Cc1cccc(C(F)(F)F)c1)C(=O)c1ccccc1 | i
C#CCOc1ccc(-c2nnc(Nc3cccc(C)c3)c3ccccc23)cc1 | -4%
Cc1ccc(-c2nn3c(C)nnc3c3ccccc23)cc1S(=O)(=O)NCCO | 8%
CN1C[C@H](NCc2ccc(F)cc2)CCC[C@@H](C(=O)NC2CCOCC2)CC1=O | i
Cc1cc(F)ccc1NC(=O)c1cc(-c2ccc[nH]2)n[nH]1 | i
O=[S+]1([O-])NCC2(CCN(CC3CCOCC3)CC2)Oc2ncccc21 | 3%
Cc1ccc(C)c(Cn2nnc(C(=O)NCc3ccc(Cl)cc3Cl)c2N)c1 | 4.5µM*
CC(C)(C)OC(=O)N1CCC(c2c(C(=O)N3CCN(c4ccccc4F)CC3)cnn2-c2ccccc2Cl)CC1 | 13µM*
CC1=Nc2cc(C(=O)NC(C)C)ccc2Sc2ccc(C)cc21 | 11µM*
c1ccc(-c2cnc(Nc3ccc(N4CCOCC4)cc3)c3c2CCO3)nc1 | -1%[44.1 µM]
Cc1ccc(CNC(=O)C2(Cc3ccccc3)CCCCC(=O)N2)cc1 (centres undefined) | -19%
c1ccc2c(c1)CC(Cc1nc(C3CCOC3)n[nH]1)C2 (centres undefined) | -2%
c1cncc(-c2nc3ncccc3[nH]2)c1 | -6%[44.1 µM]
SMILES | Pf Dd2 growth
CCCc1noc(-c2ccn3c(CNC(=O)c4ccco4)nnc3c2)n1 | i
COCCCNC(=O)CCCN1C(=O)COc2ccc(C(=O)COc3cc(C)ccc3C)cc21 | -9%
CCC(Cn1cnc(-c2ccccc2)c1-c1ccc(C#N)cc1)N1CCN(C)CC1 (centres undefined) | 8.9µM*
CCOC(=O)c1c(C)oc2nc(C)nc(NCCc3ccc(Cl)cc3)c12 | -18%
Cc1cc(C)c(Cn2c3ccccc3c3cnn(CC(=O)NCc4ccccn4)c(=O)c32)c(C)c1 | 10µM*
O=C(NCc1cccc(Cl)c1)c1ccc2nc(N3CCCCC3)sc2c1 | i
COc1ccc(CN2C(=O)CO[C@H]3CN(C(C)C)C[C@H]32)cc1 | i
COC(=O)N1CCc2nc(-c3ccc(OC)cc3)nc(-c3ccccc3)c2C1 | i
C=CCS(=O)(=O)N1CCCC1C(=O)Nc1ccccc1-c1ccc(OC)cc1 (centres undefined) | -5%
O=C(NCC(F)F)c1cc(Br)cn2ccnc12 | -12%[44.1 µM]
CCCc1noc(-c2cccn3c(CNC(=O)c4cc(Cl)ccc4F)nnc23)n1 | i
CN(C)c1ccc(CN2CCC3(CC2)COc2ccccc2C(=O)N3)cc1 | 1.1µM*
O=C(NC1CCc2n[nH]c(=O)n2CC1)c1ccc2nc[nH]c2c1 (centres undefined) | 32%
COC(=O)c1ccccc1NC(=O)N(Cc1ccc(C)cc1)Cc1cccn1-c1nnc(N2CCCC2=O)s1 | 2%
CCCNC(=O)Cc1ccc(N(Cc2ccc(OC)cc2)C(=O)c2ccco2)cc1 | i
O=C(NC1CC(c2nnc(CO)n2C2CC2)C1)c1cccn2cnnc12 (centres undefined) | -24%
CN1CCN(c2ncnc3c2cnn3-c2cccc(Cl)c2)CC1 | i
CC(=O)Nc1cccc2nc(CN3CCN(C(C)C)C(CCO)C3)ccc12 (centres undefined) | -16%
Cc1ccc2cc(CCC(=O)NCCCN(C)C)c(=O)[nH]c2c1 | 85%
Cc1ccc(-c2ccc3nnc(CNC(=O)C4CC4)n3n2)cc1 | -9%
COc1cccc(OC)c1C(=O)Nc1nc2c(s1)CCc1ccccc1-2 | 21%
O=C(COc1ccccc1)N1CCC2(CC1)CN(c1ncccn1)CC2CO (centres undefined) | -24%
CC(=O)Nc1ccc(CN2CCC3(CC2)COc2ccccc2NC3=O)cc1 | -23%

Bioassay records (PubChem)
